The results in this text go back to PubChem BioAssay.

Test [1] is described as follows: inhibitors of TNFa-induced NFkB p65 translocation, primary screen, imaging, HUVEC, MLSMR starter and 10KST1 sets (AID 438).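 Further: compound added about 3h40 before a 20 min TNFalpha stimulation.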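 On inhibition: signal is the nuclear over cytoplasmic p65 intensity ratio per well.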 The conditions noted are these: HUVEC TNFa-induced p65 nuclear translocation; cell count: measured here: nuclei count (cytotoxicity indicator), at 2.08 µM; inhibition: at 2 µM, stronger effect = higher value, 0% TNFa-plus-vehicle, 100% no-TNFa wells.
Test [2] is described as follows: inhibitors of mutant huntingtin aggregation, primary screen, imaging, exon1htt(103Q)mCFP cells, high-content imaging (AID 483;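 active means visual image review flags a hit and inhibition of aggregation exceeds 20%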;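 further: compound exposure lasted 3 days before fixation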;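 on nuclei count: percent of the per-plate median nuclei count of sample wells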). The conditions noted are these: exon1htt(103Q)mCFP cell line, aggregate imaging, at 2 µM; inhibition of aggregation: stronger effect = higher value; nuclei count: measured here: cell count, toxicity.
A short description of test [3]: inhibitors of E-selectin induction by TNFa, primary screen, imaging, HUVEC, immunofluorescence, MLSMR starter and 10KST1 sets (AID 487;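 active means visually confirmed hit in the image check and inhibition above 20%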;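 on inhibition: signal is fraction of cell area covered by stained E-selectin grains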;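 on nuclei count: 100% = median nuclei count of all wells on the same plate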). The conditions noted are these: HUVEC TNFalpha-induced E-selectin immunofluorescence imaging, at 2 µM; inhibition: stronger effect = higher value; nuclei count: measured here: cell number, toxicity.
Test [4] deals with Voltage-gated potassium channel subunit beta-2 (Rattus norvegicus) (UniProt P62483). Briefly: KvBeta enzyme negative modulators, primary screen, biochemical, NADPH fluorescence (AID 622;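 active means fluorescence slope higher than the sample average by over 3 SD, cut at about -0.22 in these data, passing the limit was not always enough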;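 further: slope of raw intensity against log time taken from 70 to 1610 s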). The conditions noted are these: recombinant KvBeta, 4-cyanobenzaldehyde reduction, at 10 µM, stronger effect = higher value.
The target is the same in test [5]. The test is described as follows: KvBeta positive modulators, primary screen, biochemical, NADPH fluorescence (AID 623;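 active means NADPH fluorescence slope more negative than the mean of all samples by about 3 SD, 99.7% confidence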;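 further: fluorescence intensity change per second fitted from 20 to 320 s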). The conditions noted are these: Recombinant KvBeta, NADPH fluorescence decrease slope, 10 min; at 10 µM; stronger effect = lower value.
In test [6] the target is Alpha-2C adrenergic receptor (Homo sapiens) (UniProt P18825). Briefly: modulators of alpha2C/GIRK thallium flux, primary screen, cell-based, HEK293 alpha2C/GIRK1/2 (AID 624;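 active means fluorescence slope after compound addition differing from the mean of all screened samples at 99.7% confidence, in either direction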;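 further: slope of fluorescence ratio to pre-addition baseline per second over 15 to 24 s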). The conditions noted are these: thallium flux BTC fluorescence, at 10 µM, actives lie on both sides.
A short description of test [7]: inhibitors of Sendai virus-induced IRF3 signaling, primary screen, TLR/RLR signaling modifier project, cell-based, Sendai virus stimulus, luciferase, 10K MLSCN set (AID 602276;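 active means inhibition at or above 50% at 10 µM; inactive means inhibition below 50%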;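 further: firefly luciferase from ISG56 promoter only with Renilla not read in this screen; 0% = Sendai virus plus DMSO and 100% = medium plus DMSO without virus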). The conditions noted are these: HEK293 RL24 IRF3 luciferase reporter, at 10 µM, stronger effect = higher value.
A short description of test [8]: inhibitors of poly I:C-induced TLR3 signaling, primary screen, cell-based, poly I:C stimulus, luciferase, 10K MLSCN set (AID 602277;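 active means inhibition of the reporter signal at or above 50%; inactive means inhibition below 50%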). The conditions noted are these: HEK293-TLR3 RL24 IRF3 luciferase reporter, at 10 µM, stronger effect = higher value. (In a reporter assay the amount or activity of a reporter protein is the signal.)

Calls of active or inactive are those of the source.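 How the source made its calls, unless noted: active means inhibition above 20% together with a positive visual image hit; inconclusive means visual image hit but inhibition not above 20%; inactive means no visual image hit.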

Voltage-gated potassium channel subunit beta-2 (Rattus norvegicus), sequence (P62483 whole entry, looked up): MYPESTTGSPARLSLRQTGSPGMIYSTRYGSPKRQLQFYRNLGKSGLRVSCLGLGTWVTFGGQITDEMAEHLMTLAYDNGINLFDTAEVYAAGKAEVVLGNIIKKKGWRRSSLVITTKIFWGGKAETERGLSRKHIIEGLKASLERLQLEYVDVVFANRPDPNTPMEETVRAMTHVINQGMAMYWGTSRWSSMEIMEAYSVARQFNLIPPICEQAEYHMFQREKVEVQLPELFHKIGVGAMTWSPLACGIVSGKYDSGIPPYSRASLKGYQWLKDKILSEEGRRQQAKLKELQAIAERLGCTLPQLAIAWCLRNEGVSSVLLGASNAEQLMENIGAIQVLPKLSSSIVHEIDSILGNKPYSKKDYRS
Alpha-2C adrenergic receptor (Homo sapiens), sequence (P18825 whole entry, looked up): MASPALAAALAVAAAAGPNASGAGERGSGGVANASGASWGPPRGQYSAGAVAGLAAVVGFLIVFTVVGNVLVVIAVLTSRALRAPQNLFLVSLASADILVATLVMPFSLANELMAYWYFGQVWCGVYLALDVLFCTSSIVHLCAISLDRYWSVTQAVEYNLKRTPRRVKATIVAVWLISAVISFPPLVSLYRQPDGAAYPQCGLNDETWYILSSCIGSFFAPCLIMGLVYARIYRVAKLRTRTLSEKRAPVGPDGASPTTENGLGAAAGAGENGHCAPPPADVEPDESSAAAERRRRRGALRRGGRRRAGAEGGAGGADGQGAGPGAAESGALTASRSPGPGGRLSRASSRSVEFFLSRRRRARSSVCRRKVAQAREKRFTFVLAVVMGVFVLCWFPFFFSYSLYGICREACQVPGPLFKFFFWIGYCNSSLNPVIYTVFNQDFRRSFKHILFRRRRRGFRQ

Usually inhibition stands for the relative decrease from the control value, in per cent. As for `Cc1nc(NC(=O)c2csc3ccccc23)sc1C`, the cell count in test [1] was found to be 386. The inhibition was -2.7% (inactive) in test [1], -38.1% (inactive) in test [3], -31.4% (inactive) in test [7] and -86.4% (inactive) in test [8]. For the same molecule, the inhibition of aggregation in test [2] is -3.7% (inactive). For the same molecule, the nuclei count in test [2] is 103%; in test [3] it was 117%. The fluorescence slope in test [4] is -0.504 (inactive). Also, the NADPH fluorescence slope in test [5] is -5.5e-05 (inactive). In addition, the slope in test [6] was 0.00508 (inactive).

On to `Cc1cc(C(=O)NCc2cccnc2)no1`, for which the cell count in test [1] turned out to be 337. Further, the inhibition in test [1] is 4.2% (inactive); in test [3], 7.8% (inactive); in test [7], 11.1% (inactive); in test [8], 14.3% (inactive). Further, the inhibition of aggregation in test [2] was 6.9% (inactive). The nuclei count is 105% in test [2] and 102% in test [3]. Also, in test [4], the fluorescence slope is -0.5 (inactive). Also, the NADPH fluorescence slope in test [5] was -8.2e-06 (inactive). Also, in test [6], the slope is 0.00709 (inactive).

`O=C(NCc1cccs1)C1CCN(S(=O)(=O)c2cccs2)CC1`: the cell count in test [1] worked out at 353. The inhibition in test [1] is 4.5% (inactive); in test [3], -13.4% (inactive); in test [7], 7.22% (inactive); in test [8] it was 15% (inactive). Also, in test [2], the inhibition of aggregation is 0.9% (inactive). In addition, the nuclei count in test [2] stood at 99.2%; in test [3] it was 120%. Further, in test [4], the fluorescence slope was -0.619 (inactive). Besides, the NADPH fluorescence slope in test [5] is -1.4e-05 (inactive). For the same molecule, the slope in test [6] is 0.00617 (inactive).

For the molecule `OC(CN1CCN(c2ccccc2)CC1)c1ccc2c(c1)CCN2` (centres undefined), the cell count in test [1] is 604. The inhibition was -1.6% (inactive) in test [1], -60.6% (inactive) in test [3], 6.89% (inactive) in test [7] and 32.4% (inactive) in test [8]. In test [2], the inhibition of aggregation is 9.3% (inactive). Also, the values for the nuclei count in test [2] and in test [3] were 82.3% and 108%, respectively. In test [4], the fluorescence slope is -0.571 (inactive). Further, the NADPH fluorescence slope in test [5] was -2.8e-05 (inactive). Moreover, the slope in test [6] was 0.00657 (inactive).

Turning to `CCOc1ccc(NC(=O)CSc2nnc(COc3c(C)cccc3C)o2)cc1`, the cell count in test [1] came out at 577. Further, the inhibition in test [1] was 7.3% (inactive); in test [3] it was -13.1% (inactive); in test [7], 6.58% (inactive); in test [8], 30.3% (inactive). In test [2], the inhibition of aggregation was -15% (inactive). For the same molecule, the values for the nuclei count in test [2] and in test [3] were 116% and 115%, respectively. In test [4], the fluorescence slope is -0.567 (inactive). In test [5], the NADPH fluorescence slope is -1.4e-05 (inactive). In test [6], the slope was 0.00747 (inactive).

Turning to `CC(=O)Nc1cccc(OCC(O)Cn2cnc3ccccc32)c1` (centres undefined), the cell count in test [1] was 632. Moreover, the inhibition in test [1] is -20.4% (inactive); in test [3], -23.9% (inactive); in test [7], 14.1% (inactive); in test [8] it was 25.8% (inactive). Besides, the inhibition of aggregation in test [2] was 12.1% (inactive). Also, the nuclei count in test [2] stood at 101%; in test [3], 107%. For the same molecule, in test [4], the fluorescence slope is -0.674 (inactive). The NADPH fluorescence slope in test [5] was 1.3e-05 (inactive). Besides, the slope in test [6] is 0.00619 (inactive).

`COc1ccc(-n2c(SCC(=O)c3c(N)n(C)c(=O)n(C)c3=O)nc3ccccc32)cc1`: the cell count in test [1] stood at 735. Further, the inhibition in test [1] was 1.4% (inactive); in test [3], -35.8% (inactive); in test [7], 10.6% (inactive); in test [8], 14.8% (inactive). Moreover, the inhibition of aggregation in test [2] was 10.2% (inactive). The nuclei count came out at 110% in test [2] and 106% in test [3]. In addition, the fluorescence slope in test [4] was -0.581 (inactive). For the same molecule, the NADPH fluorescence slope in test [5] was -4.1e-05 (inactive). In addition, in test [6], the slope is 0.00517 (inactive).

Turning to `COc1ccc(Cn2nnnc2C(c2ccccc2OC)N2CCC(C(N)=O)CC2)cc1` (centres undefined), the cell count in test [1] worked out at 315. Also, the inhibition in test [1] is 4.4% (inactive); in test [3] it was -39.5% (inactive); in test [7], 10.7% (inactive); in test [8], 25.5% (inactive). Also, the inhibition of aggregation in test [2] was 6.9% (inactive). The nuclei count in test [2] turned out to be 74.4%; in test [3] it was 114%. Besides, the fluorescence slope in test [4] is -0.604 (inactive). Also, the NADPH fluorescence slope in test [5] is -4.2e-05 (inactive). The slope in test [6] was 0.00453 (inactive).

Turning to `Cn1c(C(=O)NCCCN2CCCCCC2)cc2c(=O)n(C)c3ccccc3c21`, in test [1], the cell count stood at 653. In addition, the inhibition was 5.5% (inactive) in test [1], -33.1% (inactive) in test [3], 72.2% (active) in test [7] and 79% (active) in test [8]. In test [2], the inhibition of aggregation was -31.5% (inactive). In addition, the nuclei count worked out at 76.6% in test [2] and 101% in test [3]. Besides, the fluorescence slope in test [4] was -0.639 (inactive). The NADPH fluorescence slope in test [5] was -4.1e-06 (inactive). Also, in test [6], the slope was 0.00675 (inactive).

Consider `CCOC(=O)c1cc2sccc2n1Cc1ccccc1`, for which, in test [1], the cell count worked out at 417. The inhibition in test [1] is 7.3% (inactive); in test [3], -147% (inactive); in test [7] it was -10.3% (inactive); in test [8] it was -7.29% (inactive). Besides, in test [2], the inhibition of aggregation is -5.2% (inactive). For the same molecule, the nuclei count in test [2] was 101%; in test [3], 99.7%. Besides, in test [4], the fluorescence slope is -0.598 (inactive). In addition, the NADPH fluorescence slope in test [5] is -9.9e-06 (inactive). For the same molecule, the slope in test [6] was 0.00361 (inactive).

`Cc1ccc2[nH]c(=O)c(CN(Cc3ccc4c(c3)OCO4)Cc3nnnn3Cc3ccco3)cc2c1`: the cell count in test [1] was 638. For the same molecule, the inhibition is 2.2% (inactive) in test [1], -74.1% (inactive) in test [3], 9.33% (inactive) in test [7] and 12.2% (inactive) in test [8]. Also, the inhibition of aggregation in test [2] was -15.3% (inactive). For the same molecule, the nuclei count in test [2] stood at 94.1%; in test [3] it was 122%. The fluorescence slope in test [4] is -0.622 (inactive). Further, the NADPH fluorescence slope in test [5] is -7e-06 (inactive). In addition, the slope in test [6] is 0.00625 (inactive).

Take `N#CCCCCn1c(-c2cncs2)nc2ccccc21`: the cell count in test [1] stood at 431. Also, the inhibition is 14.1% (inactive) in test [1], 22.2% (inactive) in test [3], 14.5% (inactive) in test [7] and 15.9% (inactive) in test [8]. The inhibition of aggregation in test [2] was 3.5% (inactive). The values for the nuclei count in test [2] and in test [3] were 101% and 107%, respectively. In test [4], the fluorescence slope was -0.385 (inactive). Further, the NADPH fluorescence slope in test [5] is -4.5e-05 (inactive). The slope in test [6] is 0.00375 (inactive).

`Cc1cccc(C)c1NC(=O)CS(=O)CC(=O)NC1CCCc2ccccc21` (centres undefined): the cell count in test [1] worked out at 562. Further, the inhibition in test [1] is -5.5% (inactive); in test [3], -73.7% (inactive); in test [7], 12.3% (inactive); in test [8] it was 20.9% (inactive). Further, in test [2], the inhibition of aggregation is -3.7% (inactive). Moreover, the nuclei count in test [2] was 62.2%; in test [3], 108%. In addition, the fluorescence slope in test [4] is -0.61 (inactive). Further, in test [5], the NADPH fluorescence slope was -3e-05 (inactive). Besides, the slope in test [6] was 0.00417 (inactive).

Turning to `COc1ccc(-c2cc(C(F)(F)F)n3nc(C(=O)N4CCOCC4)nc3n2)cc1`, the cell count in test [1] stood at 620. Further, the inhibition in test [1] is 11.1% (inactive); in test [3], 41.9% (inactive); in test [7] it was 10.8% (inactive); in test [8], 15.3% (inactive). Further, the inhibition of aggregation in test [2] is -19.6% (inactive). The nuclei count came to 103% in test [2] and 102% in test [3]. Besides, the fluorescence slope in test [4] was -0.172 (inactive). Besides, the NADPH fluorescence slope in test [5] is -5.6e-05 (inactive). Further, the slope in test [6] is 0.00494 (inactive).
